Results on six compounds are retold here after PubChem BioAssay.

The source made the active and inactive calls.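 The calls were made as follows, unless noted: active = compounds whose cell count with miR-34 switched on is under 0.7 times the count with it off; inactive = the rest.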

Experiment [1] can be described thus: viability loss with induced miR-34 in A549 – imaging, A549 dox-inducible miR-34, nuclei and caspase counts, primary screen (AID 1347080). Particulars: A549 miR-34 inducible, Hoechst nuclei count, 48 h.
A short description of experiment [2]: chitosan synthesis blockers in C. neoformans – flow cytometry, Cibacron Brilliant Red staining (AID 1347148; call rule not given here;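 also: compound exposure lasted three days at 37 degrees C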). The conditions noted are these: Cryptococcus neoformans chitosan, stronger effect = lower value; at 10 µM unless noted.
Setting [3] is: stronger effect = lower value, cell number ratio, induced over uninduced.
[4] abbreviates: measured here: relative caspase fold change +Dox/-Dox.
Where [5] appears, read: measured here: total cells with miR-34 induction, stronger effect = lower value.
[6] abbreviates: measured here: total cells without miR-34 induction.

`COc1ccc(/C=C\c2cc(OC)cc(OC)c2)cc1`: the fold change in experiment [1] (setting [3]) was 1.08 (inactive); in experiment [1] (setting [4]), 1.44. For the same compound, the values for the cell count in experiment [1] (setting [5]) and in experiment [1] (setting [6]) were 1220 and 1130, respectively.

Consider `CCCCCCCCCCCCCCCCSP(=O)([O-])OCC[N+](C)(C)C`, for which the results for the fold change in experiment [1] (setting [3]) and in experiment [1] (setting [4]) were 0.933 (inactive) and 0.479, respectively. Besides, the figures for the cell count in experiment [1] (setting [5]) and in experiment [1] (setting [6]) were 5080 and 5450, respectively.

For the compound `CCCC[C@H]1C(=O)O[C@H](C)[C@H](NC(=O)c2cccc(NC=O)c2OC)C(=O)O[C@@H](C)[C@@H]1OC(=O)CC(C)C`, the fold change in experiment [1] (stronger effect = lower value) is 1.28 (inactive); in experiment [1] (setting [4]), 0.897. The cell count in experiment [1] (setting [5]) was 869; in experiment [1] (setting [6]) it was 680. In addition, the fold fluorescence in experiment [2] was 6.91 [at 93.5 µM] (inactive).

For the compound `CC(C)CC(NP(=O)(O)OC1OC(C)C(O)C(O)C1O)C(=O)NC(Cc1c[nH]c2ccccc12)C(=O)O` (stereo unspecified), the fold change in experiment [1] (stronger effect = lower value) is 0.95 (inactive); in experiment [1] (setting [4]), 0.289. Moreover, the cell count in experiment [1] (setting [5]) turned out to be 9030; in experiment [1] (setting [6]), 9510.

`CCN1C[C@@]2(COC)C3[C@@H](OC)[C@H]4[C@H]1C3([C@@H]1C[C@@]3(O)[C@H](OC(=O)c5ccccc5)[C@@H]1[C@]4(OC(C)=O)[C@@H](O)[C@@H]3OC)[C@H](OC)C[C@H]2O`: the results for the fold change in experiment [1] (setting [3]) and in experiment [1] (setting [4]) were 0.989 (inactive) and 1.45, respectively. In addition, the cell count in experiment [1] (setting [5]) came to 5730; in experiment [1] (setting [6]) it was 5800.

On to `CCCCC/C=C\C/C=C\C/C=C\C/C=C\CCCC(=O)N[C@@H](C)CO`, for which the fold change was 1.04 (inactive) in experiment [1] (setting [3]) and 0.734 in experiment [1] (setting [4]). For the same compound, the cell count amounted to 6190 in experiment [1] (setting [5]) and 5940 in experiment [1] (setting [6]). Besides, in experiment [2], the fold fluorescence is 6.15 (inactive).
